Source: the supplement of paper PMC3545927
This is one part of the list. The true hit rate is not given.

B1: HC1524 (peptide)
chain: CAGLQDCTMLAGNASASA
B2: HC1957 (peptide)
chain: CASCTTPCSGAGNASASA
B3: HC1500 (peptide)
chain: CARLYVGGPLAGNASASA
B4: HC1374 (peptide)
chain: CATGALVTPCAGNASASA
B5: FS-53 (peptide)
chain: CALNERLKRVAGNASASA
B6: FS-148 (peptide)
chain: CAVDIRLKRVAGNASASA
B7: FS-112 (peptide)
chain: CAYSHRWKRNAGNASASA
B8: FS-1633 (peptide)
chain: CAICQRVKRVAGNASASA
B9: FS-188 (peptide)
chain: CARLLRHKRMAGNASASA
B10: HC861 (peptide)
chain: CADELAAKLVAGNASASA
B11: FS-256 (peptide)
chain: CAIQARAKRVAGNASASA
B12: HC1385 (peptide)
chain: CASLLRHHNLAGNASASA
B13: HC1531 (peptide)
chain: CAVVICESAGAGNASASA
B14: HC2221 (peptide)
chain: CAEVVTSNWVAGNASASA
B15: HC805 (peptide)
chain: CASPITYSTYAGNASASA
B16: HC876 (peptide)
chain: CADVVVVATDAGNASASA
B17: HC1487 (peptide)
chain: CAIRTEEAIYAGNASASA
B18: HC649 (peptide)
chain: CASQMETKLIAGNASASA
B19: HC449 (peptide)
chain: CANTLHCPTDAGNASASA
B20: FS-903 (peptide)
chain: CAYSHRHKRVAGNASASA
B21: FS-1631 (peptide)
chain: CAHLERHKRVAGNASASA
B22: FS-817 (peptide)
chain: CALAWRSGRVAGNASASA
B23: HC1235 (peptide)
chain: CAVGLHEYPVAGNASASA
B24: HC2050 (peptide)
chain: CAVVCCSVSYAGNASASA
B25: HC1763 (peptide)
chain: CAMEECSQHAAGNASASA
B26: HC1721 (peptide)
chain: CAMENCSQHLAGNASASA
B27: HC1847 (peptide)
chain: CATFPCSGSWAGNASASA
B28: FS-3038 (peptide)
chain: CARQKRSVENAGNASASA
B29: HC948 (peptide)
chain: CAQTKQSGENAGNASASA
B30: FS-2246 (peptide)
chain: CADQKRSLESAGNASASA
B31: FS-2323 (peptide)
chain: CAYPKRSSEVAGNASASA
B32: FS-1966 (peptide)
chain: CARQKRSDLYAGNASASA
B33: HC295 (peptide)
chain: CAATLCSALYAGNASASA
B34: FS-1984 (peptide)
chain: CAIGKRSVEYAGNASASA
B35: FS-2631 (peptide)
chain: CALQKRSSRHAGNASASA
B36: FS-1768 (peptide)
chain: CARQKRILVNAGNASASA
B37: FS-2591 (peptide)
chain: CARQYRSAYYAGNASASA
B38: HC1008 (peptide)
chain: CAIPDREVLYAGNASASA
B39: HC1474 (peptide)
chain: CAAWKSKKTPAGNASASA
B40: HC685 (peptide)
chain: CAGRDKNQVEAGNASASA
B41: HC588 (peptide)
chain: CAAQLHVWIPAGNASASA
B42: HC659 (peptide)
chain: CAINGLPVSAAGNASASA
B43: FS-2361 (peptide)
chain: CARQKRIHSAAGNASASA
B44: HC1363 (peptide)
chain: CAWSTVSSEAAGNASASA
B45: FS-3037 (peptide)
chain: CARQKRSSEAAGNASASA
B46: FS-2170 (peptide)
chain: CARQKRSVSIAGNASASA

Biological target: furin, P09958
Sequence (P09958 whole entry): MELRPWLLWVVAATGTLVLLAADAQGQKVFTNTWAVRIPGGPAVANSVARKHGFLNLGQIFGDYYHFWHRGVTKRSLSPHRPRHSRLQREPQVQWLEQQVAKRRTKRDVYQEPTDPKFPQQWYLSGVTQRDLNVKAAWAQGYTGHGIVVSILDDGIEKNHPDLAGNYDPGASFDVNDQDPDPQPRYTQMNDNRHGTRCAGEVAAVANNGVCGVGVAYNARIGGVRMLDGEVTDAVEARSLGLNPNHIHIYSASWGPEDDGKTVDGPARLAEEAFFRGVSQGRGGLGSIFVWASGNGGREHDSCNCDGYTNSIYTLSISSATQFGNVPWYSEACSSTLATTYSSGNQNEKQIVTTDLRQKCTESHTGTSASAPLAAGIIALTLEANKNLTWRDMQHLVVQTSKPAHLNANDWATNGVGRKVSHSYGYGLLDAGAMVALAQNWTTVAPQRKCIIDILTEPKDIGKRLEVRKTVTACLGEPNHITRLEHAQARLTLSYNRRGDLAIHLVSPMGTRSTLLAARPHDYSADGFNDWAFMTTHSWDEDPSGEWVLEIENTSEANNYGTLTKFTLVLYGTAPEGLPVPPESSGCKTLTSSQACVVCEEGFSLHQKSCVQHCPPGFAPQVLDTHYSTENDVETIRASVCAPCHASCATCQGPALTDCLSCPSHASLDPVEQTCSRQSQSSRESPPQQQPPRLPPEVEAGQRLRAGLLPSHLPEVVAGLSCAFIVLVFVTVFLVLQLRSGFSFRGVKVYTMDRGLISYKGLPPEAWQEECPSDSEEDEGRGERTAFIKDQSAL
Assay: furin cleavage Z-score vs untreated control; higher = more cleavage, active = 3.5 or more, inactive = 1 or less, 8 variable residues between constant flanks
Outline: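 Magnetic beads held 8-mer peptides by the N-terminus, each fused to a cDNA oligonucleotide, and purified furin was added for 7.5, 15 or 30 min. Released DNA was sequenced after PCR adapter tagging. The cleavage Z-score is the log count relative to furin-free reactions, lowess-adjusted and divided by median absolute deviation.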
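Also: purified furin at 1:10 enzyme:substrate in 50 mM HEPES pH 7.5.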

| Sequence | furin cleavage Z-score (7.5 min) | furin cleavage Z-score (15 min) | furin cleavage Z-score (30 min) |
| --- | --- | --- | --- |
| B1 | 1.18 | 0.431 (inactive) | 0.816 (inactive) |
| B2 | 0.117 (inactive) | -0.946 (inactive) | 0.203 (inactive) |
| B3 | -0.16 (inactive) | 0.662 (inactive) | 0.78 (inactive) |
| B4 | 1.46 | -0.486 (inactive) | -0.745 (inactive) |
| B5 | 2.86 | 3.12 | 3.89 (active) |
| B6 | 0.517 (inactive) | 1.34 | 1.54 |
| B7 | 7.46 (active) | 8.5 (active) | 7.17 (active) |
| B8 | 0.73 (inactive) | -0.331 (inactive) | 1.69 |
| B9 | 8.79 (active) | 8.2 (active) | 6.11 (active) |
| B10 | -0.523 (inactive) | 0.896 (inactive) | 0.946 (inactive) |
| B11 | 4.63 (active) | 3.93 (active) | 4.73 (active) |
| B12 | -0.346 (inactive) | 0.336 (inactive) | 0.383 (inactive) |
| B13 | 0.204 (inactive) | -0.473 (inactive) | 1.4 |
| B14 | -0.745 (inactive) | -1.12 (inactive) | -0.494 (inactive) |
| B15 | 0.448 (inactive) | 0.103 (inactive) | -0.462 (inactive) |
| B16 | -1.44 (inactive) | -0.376 (inactive) | -0.463 (inactive) |
| B17 | -0.614 (inactive) | -0.579 (inactive) | -0.877 (inactive) |
| B18 | 1.65 | 0.44 (inactive) | -0.0666 (inactive) |
| B19 | -0.243 (inactive) | -1.86 (inactive) | -0.583 (inactive) |
| B20 | 5.57 (active) | 7.12 (active) | 6.65 (active) |
| B21 | 7.08 (active) | 8.35 (active) | 8.68 (active) |
| B22 | -2.25 (inactive) | -0.244 (inactive) | 0.218 (inactive) |
| B23 | -0.411 (inactive) | -0.271 (inactive) | -1.96 (inactive) |

| Sequence | furin cleavage Z-score (7.5 min) | furin cleavage Z-score (15 min) | furin cleavage Z-score (30 min) |
| --- | --- | --- | --- |
| B24 | -0.658 (inactive) | -0.454 (inactive) | -0.515 (inactive) |
| B25 | -0.182 (inactive) | -0.0436 (inactive) | 1.21 |
| B26 | 0.959 (inactive) | 2.87 | 0.898 (inactive) |
| B27 | -0.0484 (inactive) | -0.806 (inactive) | -1.82 (inactive) |
| B28 | 10.2 (active) | 9.71 (active) | 8.9 (active) |
| B29 | -0.725 (inactive) | -1.67 (inactive) | -1.53 (inactive) |
| B30 | -0.764 (inactive) | -1.16 (inactive) | -0.0942 (inactive) |
| B31 | -0.277 (inactive) | -2 (inactive) | 0.081 (inactive) |
| B32 | 4.32 (active) | 5.36 (active) | 5.43 (active) |
| B33 | 1.6 | -0.694 (inactive) | 0.385 (inactive) |
| B34 | 1.53 | 2.52 | 3.58 (active) |
| B35 | 5.41 (active) | 7.89 (active) | 8.89 (active) |
| B36 | -0.183 (inactive) | -1.46 (inactive) | 0.612 (inactive) |
| B37 | -0.594 (inactive) | 0.967 (inactive) | 2.18 |
| B38 | -1.25 (inactive) | -0.885 (inactive) | -0.354 (inactive) |
| B39 | -0.115 (inactive) | 0.0818 (inactive) | -0.362 (inactive) |
| B40 | 0.288 (inactive) | -0.161 (inactive) | -1.36 (inactive) |
| B41 | -0.31 (inactive) | -0.454 (inactive) | -0.108 (inactive) |
| B42 | -0.744 (inactive) | -0.464 (inactive) | -0.336 (inactive) |
| B43 | -1.05 (inactive) | -0.069 (inactive) | -0.712 (inactive) |
| B44 | 1.2 | -0.449 (inactive) | 0.19 (inactive) |
| B45 | 9.89 (active) | 9.51 (active) | 6.34 (active) |
| B46 | 3.57 (active) | 5.04 (active) | 6.27 (active) |
